Source: article PMC10726135, “HNF4α isoforms regulate the circadian balance between carbohydrate and lipid metabolism in the liver”
Over roughly 18,000 sequences, “log2 normalized intensity” has its median near 0.36; the highest 2% begin near 7.3. Many of the other results were omitted from the sample, so the highest values are more common in it than they were.

biological target: T1, HNF4alpha8 (COS-7 nuclear extract) (Homo sapiens, UniProt P41235-5 1-452); assay: protein-binding microarray; COS-7 nuclear extract on double-stranded Agilent 4x180k PBM; binding buffer, salt, pH and temperature not given in the material; high values mean tight binding; conditions: chain copies: 2; label: 3' end of strand 1 on the slide; dsDNA, one strand shown
T1 sequence: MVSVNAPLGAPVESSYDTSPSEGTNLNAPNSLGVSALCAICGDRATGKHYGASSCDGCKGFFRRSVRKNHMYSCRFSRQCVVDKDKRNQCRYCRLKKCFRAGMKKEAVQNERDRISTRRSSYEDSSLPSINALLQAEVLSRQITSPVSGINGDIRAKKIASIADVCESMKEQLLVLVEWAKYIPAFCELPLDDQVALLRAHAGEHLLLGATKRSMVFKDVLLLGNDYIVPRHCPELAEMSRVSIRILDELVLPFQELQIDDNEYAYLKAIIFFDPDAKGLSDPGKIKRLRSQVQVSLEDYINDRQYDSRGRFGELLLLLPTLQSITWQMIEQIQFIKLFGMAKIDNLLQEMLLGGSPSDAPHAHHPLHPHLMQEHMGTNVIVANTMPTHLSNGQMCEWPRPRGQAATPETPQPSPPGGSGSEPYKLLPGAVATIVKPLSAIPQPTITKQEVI
Summary of the method: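 Binding signal is the background-corrected, normalized gProcessedSignal calculated by Agilent software. It was measured by applying nuclear extracts of COS-7 cells transiently transfected with a human HNF4α isoform expression vector to a custom Agilent SurePrint G3 4x180k array of ~44,000 double-stranded ~60-nt test sequences in quadruplicate, then imaging bound HNF4α on an Agilent G2565CA scanner at 2-µm resolution.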

Sequence	binding signal
TCTCTGGCTTGATCCCTGAACTTTGCTCCCGCCTAGGGAGATTAGAGTATCGGTCGA	8.76 log2 normalized intensity
TTCGGTGCTGACCTTTGTTCACATTTGTGCGCCTAGGGAGATTAGAGTATCGGTCGA	5.96 log2 normalized intensity
TTTGCCATTTGGAGAGAGTTTGGCCCCAGTGCCTAGGGAGATTAGAGTATCGGTCGA	2.83 log2 normalized intensity
GCAAACCTACCTGAACTTTGCCCCAGAGGAGCCTAGGGAGATTAGAGTATCGGTCGA	6.74 log2 normalized intensity
AGTTGGAAAATATTTCTCTGAACTTTGACCGCCTAGGGAGATTAGAGTATCGGTCGA	8.68 log2 normalized intensity
CTTCTTTGCTTAAGCATAGCAAAAGTGACCGCCTAGGGAGATTAGAGTATCGGTCGA	3.13 log2 normalized intensity
CAATAAGGACTTTGGACCGTCTTGTGGATCGCCTAGGGAGATTAGAGTATCGGTCGA	6.72 log2 normalized intensity
TATGAGAGAGAGAGAGAGGTGGGCAAAGGTGCCTAGGGAGATTAGAGTATCGGTCGA	1.33 log2 normalized intensity
TACATTGGACAACTGTACTTTGGACTGGGGGCCTAGGGAGATTAGAGTATCGGTCGA	6.69 log2 normalized intensity
GCGGCATTCCTGTCAAAATCTGATCTTTCCGCCTAGGGAGATTAGAGTATCGGTCGA	1.47 log2 normalized intensity
CTTTGAGATTTGCATTCATGATCTTAGATAGCCTAGGGAGATTAGAGTATCGGTCGA	0.242 log2 normalized intensity
GGCATTCTGACCTTTGTCTCCAGGCAAACTGCCTAGGGAGATTAGAGTATCGGTCGA	5.6 log2 normalized intensity
ACCTCTTATCAAGCGTGCACCCCAGGTACGGCCTAGGGAGATTAGAGTATCGGTCGA	1.3 log2 normalized intensity
AGGTCAGGGAGTAGGTTTGATTTGTGAAAGGCCTAGGGAGATTAGAGTATCGGTCGA	1.03 log2 normalized intensity
TTTGGACTTTGGACTTGGGACTTTCGAGTTGCCTAGGGAGATTAGAGTATCGGTCGA	8.22 log2 normalized intensity
AGCTGACCCCAAAACCCCCAAAGGTGAGTAGCCTAGGGAGATTAGAGTATCGGTCGA	4.29 log2 normalized intensity
TCTGCTTGCCATTAATGAAAACTGCACTTCGCCTAGGGAGATTAGAGTATCGGTCGA	2.38 log2 normalized intensity
AGGGTCTTTGCAACTGTGTGTGGCCTGCACGCCTAGGGAGATTAGAGTATCGGTCGA	1.53 log2 normalized intensity
CTGGAGTCCAAAGGTCAGCAAGCCTGGAGTGCCTAGGGAGATTAGAGTATCGGTCGA	7.44 log2 normalized intensity
GAATTCCATCCCAGGTCCACAGTGCACATTGCCTAGGGAGATTAGAGTATCGGTCGA	2.26 log2 normalized intensity
CTCCAAACATCTTTGGTATGGACTGATATTGCCTAGGGAGATTAGAGTATCGGTCGA	1.85 log2 normalized intensity
AACGGTTCAAAGGACAGACTTTGGACCTGGGCCTAGGGAGATTAGAGTATCGGTCGA	7.98 log2 normalized intensity

Sequence	binding signal
ACGACCTTTGGACTTGAATTATCCTTATGGGCCTAGGGAGATTAGAGTATCGGTCGA	6.99 log2 normalized intensity
ATGTGCCCTTTGTACCTGGGGCAAACATCAGCCTAGGGAGATTAGAGTATCGGTCGA	5.3 log2 normalized intensity
ATGTTAGGCTGGAAAACTGGGCTGTTATTTGCCTAGGGAGATTAGAGTATCGGTCGA	0.577 log2 normalized intensity
GGATTTTTTCTTGGACTTTGGTCATCCTTTGCCTAGGGAGATTAGAGTATCGGTCGA	7.39 log2 normalized intensity
CAAAACTTTAGGACTTTGAACCTTGGGTCTGCCTAGGGAGATTAGAGTATCGGTCGA	7.83 log2 normalized intensity
TCTTTTGACCTTTGCCTCATTCTTATTGCCGCCTAGGGAGATTAGAGTATCGGTCGA	5.61 log2 normalized intensity
AATGTGTGTTCTGCTGCCATTGGATGGAATGCCTAGGGAGATTAGAGTATCGGTCGA	1.51 log2 normalized intensity
AACCTTTGCCCCAGCTGTCACCCAGCCAGAGCCTAGGGAGATTAGAGTATCGGTCGA	4.16 log2 normalized intensity
CCTCCTCTCTGGGTCAAAGGTCATCGCACCGCCTAGGGAGATTAGAGTATCGGTCGA	8.5 log2 normalized intensity
GGCTGATGACCTTTGACTGAGATGGGAGCAGCCTAGGGAGATTAGAGTATCGGTCGA	4.58 log2 normalized intensity
CCATCCTACAGGGTATGAATTTAACCTTTGGCCTAGGGAGATTAGAGTATCGGTCGA	4.92 log2 normalized intensity
CCACTAGAGAGACCGTCCCTGGGTACAACTGCCTAGGGAGATTAGAGTATCGGTCGA	1.33 log2 normalized intensity
GAGCAGCACTTTTGGAGTTTGACCTGGAGCGCCTAGGGAGATTAGAGTATCGGTCGA	6.24 log2 normalized intensity
CTGGTGTAGTGGGGAGGGCATGGACTTTGGGCCTAGGGAGATTAGAGTATCGGTCGA	6.38 log2 normalized intensity
GGGGCGATGCTTCCAAAGTCCACAGTCCCCGCCTAGGGAGATTAGAGTATCGGTCGA	3.92 log2 normalized intensity
CTATCTCAGATAGCTTTAGCCGGACTTTGTGCCTAGGGAGATTAGAGTATCGGTCGA	5.85 log2 normalized intensity
CCCCCTGTGATTACTTCCACTCTTGCAGATGCCTAGGGAGATTAGAGTATCGGTCGA	0.911 log2 normalized intensity
CAAGAGTGACCTTTGCTCCAGTTCCCAATAGCCTAGGGAGATTAGAGTATCGGTCGA	6.59 log2 normalized intensity
AGTTTGGTTTAAAGTTCAAGTCATAACTGGGCCTAGGGAGATTAGAGTATCGGTCGA	2.53 log2 normalized intensity
CCAACACAGAAGCCTTTTGTTCTTTGTGTGGCCTAGGGAGATTAGAGTATCGGTCGA	1.47 log2 normalized intensity
TTGGACTTTGACCTCCAAAATTATAAGTCAGCCTAGGGAGATTAGAGTATCGGTCGA	8.58 log2 normalized intensity
GTGGACTTTGCCTGCCCATCCCGTGGACTCGCCTAGGGAGATTAGAGTATCGGTCGA	4.49 log2 normalized intensity

Sequence	binding signal
CCTGAGGTGTGAGAGGGCAAAGGTCACAGCGCCTAGGGAGATTAGAGTATCGGTCGA	8.73 log2 normalized intensity
ATTTTTCCCTTTGATATTTATCAAGATGAAGCCTAGGGAGATTAGAGTATCGGTCGA	0.842 log2 normalized intensity
GGACAAAGTTCCCCGGGCAGCTGTGTTTGCGCCTAGGGAGATTAGAGTATCGGTCGA	0.702 log2 normalized intensity
AGACCTTTGACATCACCTAACTTGTGGCTGGCCTAGGGAGATTAGAGTATCGGTCGA	1.49 log2 normalized intensity
CTCTTAGTATTACCATGTCCTGTGATTAAGGCCTAGGGAGATTAGAGTATCGGTCGA	1.16 log2 normalized intensity
TACTGGTTGAATGGACGGACAGGTAACGTAGCCTAGGGAGATTAGAGTATCGGTCGA	0.899 log2 normalized intensity
GAAAGGATCTCACCCAAACCATCCCAGGCAGCCTAGGGAGATTAGAGTATCGGTCGA	3.1 log2 normalized intensity
TGAATGATCAAAGGTTGGTTTTTGGAGACAGCCTAGGGAGATTAGAGTATCGGTCGA	3.36 log2 normalized intensity
ACTTTGGACTTGGGACTTTCGAGTTAATGCGCCTAGGGAGATTAGAGTATCGGTCGA	4.67 log2 normalized intensity
AACTGACACTTGTTTGAATTGTGATAATAAGCCTAGGGAGATTAGAGTATCGGTCGA	1.04 log2 normalized intensity
AGATGACCTTTGCCCTTGACTTTTTGTGGGGCCTAGGGAGATTAGAGTATCGGTCGA	7.72 log2 normalized intensity
CACTGGGGTCATGGAGCTGGAGGGCAAAGGGCCTAGGGAGATTAGAGTATCGGTCGA	4.08 log2 normalized intensity
GTGCACTTTGACCCTGCTGTAGTGTGTAAGGCCTAGGGAGATTAGAGTATCGGTCGA	5.69 log2 normalized intensity
ATAAATAAAGCCCTGGGGTAATAAAAGTGTGCCTAGGGAGATTAGAGTATCGGTCGA	-0.134 log2 normalized intensity
CAGAGAGAAGCCACTGCGACCTTTGCCCTCGCCTAGGGAGATTAGAGTATCGGTCGA	10 log2 normalized intensity
TTTTCCACCCTCCCCTCCCCCTCCTCCCCTGCCTAGGGAGATTAGAGTATCGGTCGA	7.22 log2 normalized intensity
CTCTCCAAGCCAGAAAGATGTTTGCCCCAAGCCTAGGGAGATTAGAGTATCGGTCGA	2.94 log2 normalized intensity
GGCTAGACTTTAACCCCCTTGTCTTCCTCAGCCTAGGGAGATTAGAGTATCGGTCGA	4.16 log2 normalized intensity
GCCTTATTATCTGCTTTTATGACCTTTGACGCCTAGGGAGATTAGAGTATCGGTCGA	8.05 log2 normalized intensity
TTTTCTTGGACTTTGGTCATCCTTTACTTTGCCTAGGGAGATTAGAGTATCGGTCGA	6.91 log2 normalized intensity
CTGGATGACCTTTGTCCTGGCACAACTGGAGCCTAGGGAGATTAGAGTATCGGTCGA	6.78 log2 normalized intensity
TTTGGAGTTTGACCTGGAGCCAGGGCCTTTGCCTAGGGAGATTAGAGTATCGGTCGA	3.92 log2 normalized intensity

Sequence	binding signal
GTATTAACATGTAAATATGACCTTTGCTTTGCCTAGGGAGATTAGAGTATCGGTCGA	7.1 log2 normalized intensity
CATGCTCTTGGAATGTTGAACCTTTCTTTGGCCTAGGGAGATTAGAGTATCGGTCGA	3.19 log2 normalized intensity
AGTTCAATTTCCAACAAATGAAACTAAAGGGCCTAGGGAGATTAGAGTATCGGTCGA	-0.972 log2 normalized intensity
CTCATTCCTATTCGGTGCTGACCTTTGTTCGCCTAGGGAGATTAGAGTATCGGTCGA	8.62 log2 normalized intensity
TGCCCAGCTTGAATCACTCACTGACCTCTTGCCTAGGGAGATTAGAGTATCGGTCGA	4.46 log2 normalized intensity
TATCTGGTTCAAAGGTCATTTCTGCTTGCAGCCTAGGGAGATTAGAGTATCGGTCGA	6.43 log2 normalized intensity
ATGTGTTTGCATGACTCATAAAGAACAGTTGCCTAGGGAGATTAGAGTATCGGTCGA	0.739 log2 normalized intensity
CGCCGCCTCTGCCTCTTGACCCCTTGGCCCGCCTAGGGAGATTAGAGTATCGGTCGA	5.9 log2 normalized intensity
TACCTTTCCTGCATTAACATCAACATGGACGCCTAGGGAGATTAGAGTATCGGTCGA	2.03 log2 normalized intensity
GGATTATGGAGATGGAGATGGCCTGGAGGTGCCTAGGGAGATTAGAGTATCGGTCGA	0.909 log2 normalized intensity
AGCAATACATTGAACTTTGAACACCTCTTCGCCTAGGGAGATTAGAGTATCGGTCGA	6.54 log2 normalized intensity
ACTTTAACCTTTAGATTACTAGGAATTGATGCCTAGGGAGATTAGAGTATCGGTCGA	1.53 log2 normalized intensity
ATGAACTTTGACCCACCTACATTGATATTCGCCTAGGGAGATTAGAGTATCGGTCGA	5.5 log2 normalized intensity
TTATCTCAGATGAGACTTTGGACTTTTGAAGCCTAGGGAGATTAGAGTATCGGTCGA	8.04 log2 normalized intensity
GAACAAAGGTTGGTGTGAACCAGGGTTAAGGCCTAGGGAGATTAGAGTATCGGTCGA	1.59 log2 normalized intensity
GAACTCTGACCTTTGCCCCCAGCCTCTCACGCCTAGGGAGATTAGAGTATCGGTCGA	9.22 log2 normalized intensity
CAACAGGTGTTAAAATAACGACCTTTGGGCGCCTAGGGAGATTAGAGTATCGGTCGA	6.57 log2 normalized intensity
ATCTCCAGATAAGACTTTGGACTTTGGACCGCCTAGGGAGATTAGAGTATCGGTCGA	11.8 log2 normalized intensity
CCCCCTATCCCAAGACATCAATTAACTTGTGCCTAGGGAGATTAGAGTATCGGTCGA	3.09 log2 normalized intensity
